The campaign covered roughly 2,200 compounds. About 1,200 (55%) were called active. Cut-off not given; nearly all actives show IC50 up to about 92 µM. So high a share suggests a set chosen from earlier hits. This is one part of the list.

A short description of the assay: counter assay for TAg ATPase ADP read-out – biochemical, ADP-Hunter, fluorescence, counter-screen (AID 2501).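 Further: purified T antigen ATPase.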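 On inhibition: higher means more inhibition.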 The following applies: series mostly up to 100 µM.
In the case of `COc1ccc(-n2cc(CN3CCCC3)c(-c3cccc(F)c3)n2)cc1`, the IC50 entry was “inactive”.

Consider `O=C(NC(=S)Nc1cccc(S(=O)(=O)NC2=NCCC2)c1)c1cc(-c2ccco2)nc2ccccc12`, for which the IC50 entry was “inactive”.

For `CCCCN1Cc2c(nc3cc(-c4ccco4)[nH]n3c2=O)C1=O`, the half-inhibitory concentration (IC50) is 9.07 µM (active).

Consider `Cc1ccc(-c2nc3ncccn3c2NC2CCCCC2)o1`, for which the half-inhibitory concentration (IC50) is 6.91 µM (active).

In the case of `COc1cc(/C=C(\C#N)c2ccccn2)cc(OC)c1O`, the concentration for half-maximal inhibition (IC50) was 4.83 µM (active).

On to `CSc1nc(-c2ccco2)nn1S(C)(=O)=O`, for which the IC50 entry is “inactive”.

As for `O=C(CCS(=O)(=O)c1ccc(Cl)cc1)Oc1ccc2c(c1)OCO2`, the IC50 was 78 µM (active).

In the case of `O=C(O)c1ccc(-n2nc(-c3ccccc3)c3ccccc3c2=O)cc1`, the IC50 entry was “inactive”.

As for `O=C(NCCO)Nc1ccc2nc(-c3ccco3)c(-c3ccco3)nc2c1`, the IC50 result is “inactive”.

On to `CC(C)(C)n1nc2c(c1NC(=O)c1ccccc1S(=O)(=O)C(F)F)CS(=O)(=O)C2`, for which the IC50 entry was “inactive”.

Turning to `COc1cc(/C=N/NS(=O)(=O)c2ccc(Br)cc2)ccc1O`, the half-inhibitory concentration (IC50) is 14.6 µM (active).

As to `Oc1ccc(C=Nc2ccc(N3CCOCC3)cc2)c(O)c1`, the IC50 was 2.33 µM (active).

As to `O=C(O)CSc1cc(NS(=O)(=O)c2ccc(Cl)cc2)c2ccccc2c1O`, the IC50 result is “inactive”.

`CC(/C=C1\SC(=S)N(CCCC(=O)Nc2ccc(C(=O)O)c(O)c2)C1=O)=C\c1ccccc1`: the IC50 entry was “inactive”.

As to `CCNC(=S)Nc1cc(OCC)c(N2CCOCC2)cc1OCC`, the IC50 was 4.1 µM (active).

Consider `Cc1ccc(C(=O)Oc2oc(-c3ccccc3)nc2C=Nc2ccc(N(C)C)cc2)cc1`, for which the IC50 entry is “inactive”.

Regarding `CN(C)c1nn(C(=O)Nc2ccc(Cl)cc2Cl)cc1-c1ccccc1`, the half-maximal inhibitory concentration (IC50) was 14.8 µM (active).

As to `COc1cc(C=C(C(C)=O)C(C)=O)ccc1O`, the concentration for half-maximal inhibition (IC50) is 3.76 µM (active).

In the case of `Cc1ccc(NC(=O)CCSc2nnc(Cc3ccccc3)o2)cc1`, the IC50 entry is “inactive”.

Regarding `O=C1NC(=Nc2ccc(O)cc2)S/C1=C/c1ccco1`, the IC50 is 5.16 µM (active).

Take `CCOC1=C/C(=C/c2c(N)n3nc(-c4ccccc4)sc3nc2=O)C=CC1=O`: the 50% inhibitory concentration (IC50) is 11.2 µM (active).

Consider `CCOc1cccc(=O)c2c(C)n(Cc3ccco3)c(C)c12`, for which the IC50 entry was “inactive”.

On to `COc1ccc2c(c1OC)C(=O)N(c1ccc(O)cc1)C2`, for which the half-inhibitory concentration (IC50) is 2.39 µM (active).

On to `O=C(COC(=O)CSc1ccc([N+](=O)[O-])cc1)NCCc1ccccc1`, for which the IC50 entry was “inactive”.

Take `O=C(O)c1ccc(NS(=O)(=O)c2ccc3c(c2)C2C=CCC2C(c2ccccc2F)N3)cc1` (stereo unspecified): the IC50 result was “inactive”.

`O=C1COc2ccc(C(=O)COC(=O)/C=C/c3ccc(Br)o3)cc2N1`: the IC50 entry is “inactive”.

For `O=c1cc2oc3cc(O)c(O)cc3c(-c3ccccc3[N+](=O)[O-])c-2cc1O`, the IC50 was 7.23 µM (active).

Regarding `O=c1c2ccccc2nc(COc2ccccc2)n1/N=C/c1ccc(O)c(O)c1`, the half-maximal inhibitory concentration (IC50) is 12.1 µM (active).

Consider `O=c1[nH]c(=O)c2nnc(N/N=C\c3ccc(O)cc3)nc2[nH]1`, for which the IC50 was 7.96 µM (active).

As to `COc1ccc(C(=O)CC(c2ccccc2)C2CCCCC2=O)cc1` (stereo unspecified), the IC50 result was “inactive”.

As for `CC(C)CC1=NN2C(=N)/C(=C\c3coc4ccccc4c3=O)C(=O)N=C2S1`, the IC50 entry was “inactive”.

Turning to `CN(C)c1ccc(NC(=O)CCN2CCN(c3ccccn3)CC2)cc1`, the IC50 is 4.88 µM (active).

For `Cc1c(NC(=O)COC(=O)COc2ccc(Nc3ccccc3)cc2)c(=O)n(-c2ccccc2)n1C`, the half-inhibitory concentration (IC50) was 8.78 µM (active).

For `COc1cccc(NC(=O)CC2(CC(=O)O)CCCC2)c1`, the IC50 entry is “inactive”.

`CCOc1ccc(NCc2cccn2-c2nnc(N3CCC(C(=O)NCCCN4CCCCC4C)CC3)s2)cc1` (stereo unspecified): the IC50 was 6.99 µM (active).

Turning to `CCN(c1ccc(NC(=O)CN2C(=O)NC3(CCOc4ccccc43)C2=O)cc1)C(C)C` (stereo unspecified), the IC50 was 11.1 µM (active).

With `COCCCNc1nnc(Cc2ccc(Cl)cc2)c(=O)[nH]1`, the IC50 result was “inactive”.

For the compound `COc1cc(C2OCC3C(c4ccc(OC5OC(CO)C(O)C(O)C5O)c(OC)c4)OCC23)ccc1O` (stereo unspecified), the 50% inhibitory concentration (IC50) was 8.74 µM (active).

As to `N#Cc1c(NC(=O)CCC(=O)O)sc2c1CCCC2`, the IC50 entry is “inactive”.

On to `O=C(N/N=C/c1ccc(O)c(O)c1)C1CC1`, for which the half-inhibitory concentration (IC50) was 4.15 µM (active).

As to `CN1CCC(=C(c2ccccc2)c2ccc(Br)cc2)CC1`, the IC50 entry is “inactive”.

In the case of `O=[N+]([O-])c1ccc(-[n+]2ccc3ccccc3c2)c([N+](=O)[O-])c1`, the IC50 result is “inactive”.

For the compound `Nc1ccc2c(c1)-c1ccccc1S(=O)(=O)N2`, the IC50 was 2.89 µM (active).

`Cc1nc(N)sc1N=Nc1c(C)n(C)n(-c2ccccc2)c1=O`: the half-inhibitory concentration (IC50) is 10.3 µM (active).

`Cc1cc(O)c(C=O)c2c1C(=O)Oc1c(CO)c(O)c3c(c1O2)C(O)OC3=O` (stereo unspecified): the IC50 entry is “inactive”.

`CCOc1cc(/C=C2\SC(=NC)N(C)C2=O)cc(Cl)c1OC(C)=O`: the IC50 entry was “inactive”.

`Cc1nc(SCC(=O)N2CCOCC2)c2ccsc2n1`: the IC50 result is “inactive”.

For `CNc1n[nH]c(=S)s1`, the IC50 was 92.7 µM (active).

As for `CCOc1ccc(NC(=O)c2nnn(CC(=O)Nc3ccccc3OC)c2N)cc1`, the IC50 result is “inactive”.

In the case of `COc1cc(Cl)ccc1NC(=O)COc1ccccc1C(=O)N1CCN(c2ccc(O)cc2)CC1`, the IC50 is 6.1 µM (active).

Regarding `COc1cc(/C=N/NC(=O)c2cnccn2)ccc1O`, the IC50 is 3.09 µM (active).

For the compound `CC1=C/C(=N\OS(=O)(=O)c2ccccc2)C(C(C)C)=CC1=O`, the IC50 entry was “inactive”.

With `COc1ccccc1/C=C/C=N/NC(=O)c1cc(-c2ccco2)[nH]n1`, the IC50 entry was “inactive”.

Regarding `CC1(C)CC(=O)C(C=Nc2ccc(O)cc2)=C(O)C1`, the IC50 is 2.78 µM (active).

For `COC(=O)CN(c1ccccc1F)S(=O)(=O)c1ccccc1`, the IC50 entry was “inactive”.

With `COc1cccc(C(c2sc3nc(C)nn3c2O)N2CCN(c3ccccc3F)CC2)c1` (stereo unspecified), the IC50 entry is “inactive”.

Turning to `CCN(C(=O)CN1CCN(c2cccc(Cl)c2)CC1)c1c(N)n(Cc2ccccc2)c(=O)[nH]c1=O`, the IC50 result was “inactive”.

Turning to `Oc1ccc(/C=N/Nc2ccc(Cl)nn2)cc1O`, the IC50 is 8.65 µM (active).

In the case of `NC(=O)Cn1c(=O)n(Cc2ccco2)c(=O)c2c3c(sc21)CCCCC3`, the IC50 entry is “inactive”.

On to `CCOc1ccc(N2CSC3=C(C#N)C(c4ccco4)CC(=O)N3C2)cc1` (stereo unspecified), for which the 50% inhibitory concentration (IC50) was 10.4 µM (active).

Regarding `CCOc1c(Br)cc(CNc2ccc(N3CCOCC3)cc2)cc1OC`, the 50% inhibitory concentration (IC50) was 6.04 µM (active).

`O=C1NC(=O)C(c2ccccc2[N+](=O)[O-])=C1Nc1ccc(O)c(Cl)c1`: the IC50 was 11.8 µM (active).

Consider `C[C@@H]1O[C@@H](OC2C(O)C(OCCc3ccc(O)c(O)c3)OC(CO)C2OC(=O)/C=C/c2ccc(O)c(O)c2)[C@H](O)[C@H](O)[C@H]1O` (stereo partly specified), for which the 50% inhibitory concentration (IC50) was 6.02 µM (active).

Turning to `COc1ccccc1NC(=O)c1c([N+](=O)[O-])cnn1C`, the IC50 entry is “inactive”.

As to `CCOc1cc(CNc2ccc(N3CCN(C(C)=O)CC3)cc2)cc(Br)c1OC`, the 50% inhibitory concentration (IC50) was 5.42 µM (active).

For `COc1cc(/C=N/NC(=S)NCCN2CCOCC2)ccc1O`, the IC50 is 2.37 µM (active).

As to `O=C(CSC1=NS(=O)(=O)c2ccccc21)Nc1ccccc1`, the IC50 entry is “inactive”.

Turning to `CNC(=S)Nc1ccc(Nc2ccccc2)cc1`, the IC50 was 4.39 µM (active).

Consider `Cc1cc(C)c2c(=O)n(CC(=O)N3CCC(N4CCCCC4)CC3)sc2n1`, for which the IC50 entry was “inactive”.

In the case of `CNc1nn(-c2cccc(Cl)c2)nc1N`, the IC50 was 9.76 µM (active).

In the case of `CCOC(=O)N1CCN(c2cc(NCCC(=O)O)c3c4c(onc24)-c2ccccc2C3=O)CC1`, the 50% inhibitory concentration (IC50) was 8.63 µM (active).

`Cc1cc(-c2nc3c4c5c(sc4[nH]c(=O)n3n2)CCC5)c(C)o1`: the IC50 result is “inactive”.

With `Cc1ccc(S(=O)(=O)Cc2cc(F)c([N+](=O)[O-])cc2[N+](=O)[O-])cc1`, the IC50 result was “inactive”.

As to `Cc1cc(-c2ccc(N=Nc3c(S(=O)(=O)O)cc4cc(S(=O)(=O)O)cc(N)c4c3O)c(C)c2)ccc1N=Nc1c(S(=O)(=O)O)cc2cc(S(=O)(=O)O)cc(N)c2c1O`, the 50% inhibitory concentration (IC50) was 11.5 µM (active).

As for `Nc1ccc(OC(=O)Nc2ccc(O)cc2)cc1`, the IC50 is 3.47 µM (active).

As for `COc1ccc(S(=O)(=O)N(CC(=O)NCc2ccccn2)c2ccc(Cl)cc2)cc1`, the IC50 result was “inactive”.

Consider `CCN(CC)C(=O)c1cc([N+](=O)[O-])cc2c1-c1ccc([N+](=O)[O-])cc1C2=C(C#N)C#N`, for which the IC50 entry is “inactive”.

`O=[N+]([O-])c1ccc(N2CCN(c3ccc(O)cc3)CC2)cn1`: the half-maximal inhibitory concentration (IC50) was 5.49 µM (active).

As for `COc1cc(-c2cc(=O)c3c(O)c(OC)c(OC)c(O)c3o2)ccc1O`, the IC50 entry was “inactive”.

Consider `Cc1csc(NC(=O)NC2(C(F)(F)F)Oc3ccccc3O2)n1`, for which the half-inhibitory concentration (IC50) is 12 µM (active).

Take `CS(=O)(=O)c1ccc2c(c1)SC1=NC(=O)/C(=C/c3ccco3)C(=N)N12`: the IC50 result is “inactive”.

As for `COC1=C/C(=C/c2c(N)n3nc(-c4ccc(C)cc4)sc3nc2=O)C=CC1=O`, the IC50 was 10.8 µM (active).

`CCCCCn1c(=O)c2ccccc2n2c(=S)[nH]nc12`: the IC50 is 11.7 µM (active).

As to `Nc1cnc(Nc2ccc(Br)cc2)nc1N`, the IC50 is 12.1 µM (active).

In the case of `O=C(O)c1ccccc1-c1c2cc(I)c(=O)c(I)c-2oc2c(I)c(O)c(I)cc12`, the IC50 result is “inactive”.

In the case of `CC(=O)CSc1nc(C(F)(F)F)cc(=O)n1-c1ccccc1`, the IC50 result is “inactive”.

With `CC(=O)Nc1ccc(OC(=O)C(CCS(C)(=O)=O)N2C(=O)c3ccccc3C2=O)cc1` (stereo unspecified), the IC50 is 7.41 µM (active).

As for `Cc1nnc(SCc2ccccc2)n1CC1CCCO1` (stereo unspecified), the IC50 is 70.8 µM (active).

`COc1cccc(CNC(=O)Cc2ccc(Br)cc2)c1`: the IC50 result was “inactive”.

Turning to `O=C(Cn1c(=O)n(Cc2ccco2)c(=O)c2c3c(sc21)CCCCC3)c1ccccc1`, the IC50 result is “inactive”.

As to `O=C(N/N=C/c1ccc(O)c(O)c1)c1cccc(S(=O)(=O)N2CCCCC2)c1`, the IC50 was 10.5 µM (active).

For `O=C1CCCCN1CCC(=O)N1CCCC(Nc2ccccc2)C1` (stereo unspecified), the IC50 result is “inactive”.

`CCOc1cc(/C=N/NC(=O)N/N=C/c2ccc(O)c(OCC)c2)ccc1O`: the half-inhibitory concentration (IC50) was 2.03 µM (active).

For the compound `Cc1ccc2c(cnn2C(=O)CCC(=O)NCc2ccccc2Cl)c1`, the IC50 result is “inactive”.

As for `CCN=c1scc(C)n1/N=C/c1cc(Br)c(O)c(Br)c1`, the IC50 is 6.61 µM (active).

On to `CCNc1ccc(Br)cc(C(=O)/C=C/c2ccc(Cl)cc2Cl)c1=O`, for which the IC50 entry is “inactive”.
